Bioassay records: PubChem BioAssay, several laboratories
Most compounds without a hit are left out; they make up all but 4% or so of the library.
FAS TE block: FAS thioesterase domain inhibitors, primary screen, biochemical, fluorescence intensity, uHTS | Fatty acid synthase (Homo sapiens), P49327 | recombinant FAS-TE, OMFH fluorogenic substrate, fluorescence endpoint | 360,000 tested, 0.67% active | inhibition, % at 15 µM;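 active means compounds whose normalised, plate-corrected inhibition of enzyme fluorescence in the single-dose primary screen is 50% or more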
ADAM17 inh: ADAM17 inhibitors, primary screen, biochemical, QFRET | inhibition, % at 6.95 µM | 370,000 tested, 0.83% active | recombinant ADAM17, EDANS/DABCYL FRET peptide cleavage | Disintegrin and metalloproteinase domain-containing protein 17 (Homo sapiens), P78536;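 active means inhibition above the mean of compounds lying between control limits plus 3 SD, set per campaign, cut at about 8.5% in these data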
Target sequence (P78536 215-824 limits assumed): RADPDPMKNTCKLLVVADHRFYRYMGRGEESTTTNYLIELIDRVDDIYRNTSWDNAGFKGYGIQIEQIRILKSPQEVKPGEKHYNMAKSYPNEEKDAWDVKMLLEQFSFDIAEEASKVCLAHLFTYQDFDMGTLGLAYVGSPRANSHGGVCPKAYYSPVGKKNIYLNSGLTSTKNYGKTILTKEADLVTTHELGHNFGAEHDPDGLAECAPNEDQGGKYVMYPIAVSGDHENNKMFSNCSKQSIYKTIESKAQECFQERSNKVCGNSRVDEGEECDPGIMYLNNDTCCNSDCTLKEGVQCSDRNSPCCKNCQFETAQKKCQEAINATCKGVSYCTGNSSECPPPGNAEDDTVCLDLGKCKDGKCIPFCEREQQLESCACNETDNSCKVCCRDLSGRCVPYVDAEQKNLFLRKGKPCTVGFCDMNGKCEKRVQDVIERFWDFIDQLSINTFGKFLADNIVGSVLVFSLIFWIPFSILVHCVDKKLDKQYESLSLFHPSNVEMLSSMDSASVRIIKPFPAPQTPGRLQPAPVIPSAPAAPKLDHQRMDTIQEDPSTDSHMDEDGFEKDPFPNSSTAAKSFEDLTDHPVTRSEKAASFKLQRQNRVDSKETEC
ADAM10 inh: human ADAM10 inhibitors, primary screen, biochemical, QFRET, HTS; inhibition, % at 7 µM; 370,000 tested, 0.62% active; recombinant ADAM10, EDANS/DABCYL FRET peptide cleavage, 3 h;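 active means inhibition above a per-campaign cutoff equal to the mean of compounds falling between control-based bounds plus 3 SD, cut at about 20% in these data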
aDG glyco act: activators of alpha-DG glycosylation, primary screen, uHTS, Pro5-aDG cells, AlphaScreen | alpha-DG glycosylation AlphaScreen (IIH6); 0% Pro5, 100% B10-LARGE cell signal | activation, % at 10 µM | AID 624168, 2012 | 360,000 tested, 0.22% active;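 active means activation of at least 8% versus controls, or a plate z-score of at least 8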;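 further: Pro5 are CHO cells carrying HIG-tagged alpha-DG that lacks glycosylation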
GRIN3A LBD mod: binders of NR3A ligand-binding domain, primary screen, biophysical, differential scanning fluorimetry, uHTS. AID 1259313, 2017. 340,000 tested, 2.5% active. NR3A LBD differential scanning fluorimetry, Tm shift; 0% = protein alone, 100% = glycine-bound protein. Tm shift relative to glycine control, % at 25 µM. Glutamate receptor ionotropic, NMDA 3A (GRIN3A) ligand-binding domain;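 active means melting temperature shift of at least 10% of the positive control shift, at one fixed dose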
ADAM10 confirm: human ADAM10 inhibitors, confirmation, biochemical, QFRET, triplicate | shares compounds with ADAM10 inh | ADAM10 QFRET peptide cleavage, EDANS fluorescence | inhibition, % at 6.95 µM | 2,100 tested, 1% active;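 active means inhibition above about 20% chosen separately for each screening run, limit read from the data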
ADAM17 ctr: ADAM17 inhibitors, counter-screen for ADAM10 exosite inhibitor project, biochemical, QFRET, high throughput; shares compounds with ADAM10 inh; ADAM17 QFRET peptide cleavage, EDANS fluorescence; inhibition, % at 6.95 µM; 2,100 tested, 0.5% active; AID 743214, 2013;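 active means mean triplicate inhibition above the solvent-only control wells' mean plus 3 SD, cut at about 12% in these data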
ADAM10 ctr: ADAM10 inhibitors, counter-screen for ADAM17 exosite inhibitor project, biochemical, FRET, human ADAM10; 2,900 tested, 47% active; inhibition, % at 6.95 µM; recombinant ADAM10, EDANS/DABCYL FRET peptide cleavage, 3 h; shares compounds with ADAM17 inh; AID 743256, 2014;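 active means mean inhibition over the triplicate runs exceeds the activity threshold set in the earlier primary screen, cut at about 20% in these data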
ADAM17 confirm: ADAM17 inhibitors, hit retest, confirmation, biochemical, QFRET peptide cleavage; inhibition, % at 6.95 µM; 2,900 tested, 65% active; shares compounds with ADAM17 inh; recombinant ADAM17, EDANS/DABCYL QFRET peptide cleavage;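 active means mean inhibition across replicates above the hit cutoff set in the primary screen, cut at about 8.5% in these data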
Of the large screens only hits and unclear results are named; the others gave an inactive call (follow-up assays come after a bar, where shown).

O=C(NCC1CC1)c1cc2c(c(-c3cccc(-c4ccccc4F)c3)n1)[C@@H](CCO)N(C(=O)CC1CC1)C2	ADAM17 inh 10, ADAM10 inh 35 (no result: GRIN3A LBD mod) | ADAM10 confirm inactive | ADAM17 ctr inactive | ADAM10 ctr inactive | ADAM17 confirm 9.6
CCCCNc1nc2c(-c3ccccc3)nnn2c2ccccc12	none
CC(C(=O)Nc1ccccc1C(F)(F)F)N1CCN(C)CC1 (stereo not given)	none
O=C(NCC(F)(F)F)c1cc2c(c(-c3cccc(-c4ccccc4F)c3)n1)[C@@H](CCO)N(C(=O)CC1CC1)C2	ADAM17 inh 10, ADAM10 inh 20 (no result: GRIN3A LBD mod) | ADAM10 confirm inactive | ADAM17 ctr inactive | ADAM10 ctr inactive | ADAM17 confirm 11
COc1cccc(Nc2ncccc2C(=O)Nc2ccccc2)c1	ADAM17 inh 19, ADAM10 inh 29 | ADAM10 confirm inactive | ADAM17 ctr inactive | ADAM10 ctr inactive | ADAM17 confirm inactive
O=C(NCCN1CCOCC1)c1ccc2c(c1)N(Cc1ccccc1)C(=O)CS2	none
C=CCc1cccc(CNc2nc3ccccc3n2CCC)c1O	ADAM17 inh 14, ADAM10 inh 35 | ADAM10 confirm inactive | ADAM17 ctr inactive | ADAM10 ctr 42 | ADAM17 confirm 23
COc1ccc(NS(=O)(=O)c2cccc(NC(=O)CCC(=O)c3ccc(Cl)cc3)c2)cc1	ADAM17 inh 14, ADAM10 inh 30, GRIN3A LBD mod 26 | ADAM10 confirm inactive | ADAM17 ctr inactive | ADAM10 ctr 34 | ADAM17 confirm 19
Cc1onc(-c2ccccc2Cl)c1C(=O)NC(=S)Nc1ccc(C(C)C)cc1	none
COC(=O)c1cc(NC(=O)CN(c2cccc(OC)c2)S(=O)(=O)c2ccccc2)ccc1Cl	ADAM17 inh 11.6, ADAM10 inh 23.6 | ADAM10 confirm inactive | ADAM17 ctr inactive | ADAM10 ctr 34.5 | ADAM17 confirm 17.3
CSc1ccc(CNc2ncc(-c3cccc([N+](=O)[O-])c3)n2C)cc1	none
COc1cc2oc3ccccc3c(=O)c2cc1OC	none (no result: ADAM17 inh, ADAM10 inh)
CS(=O)(=O)N(CC(=O)Nc1ccc2c(c1)OCCO2)Cc1ccc(Cl)cc1	none
O=C(/C=C/c1cccc([N+](=O)[O-])c1)c1ccco1	none
CCN(CC(=O)Nc1c(F)cccc1F)C(=O)c1ccc(S(=O)(=O)N2CCCCCC2)cc1	none
COC(=O)C1=C(C)N(Cc2cccc(C(F)(F)F)c2)C(=NCc2ccc(C(F)(F)F)cc2)NC1c1cccc(F)c1 (stereo not given)	ADAM17 inh 9.4, ADAM10 inh 21.1 (no result: FAS TE block, aDG glyco act, GRIN3A LBD mod) | ADAM10 confirm inactive | ADAM17 ctr inactive | ADAM10 ctr 22.4 | ADAM17 confirm 12.3
O=C(COC(=O)c1cccc(NS(=O)(=O)c2ccc(F)c(F)c2)c1)NC(=O)NC1CCCCC1	ADAM17 inh 13, ADAM10 inh 28, GRIN3A LBD mod 23 | ADAM10 confirm inactive | ADAM17 ctr inactive | ADAM10 ctr inactive | ADAM17 confirm 10
Cc1cccc2sc(N(CCCN(C)C)C(=O)COc3ccc(Cl)cc3)nc12	none
COc1ccc(C(=O)NCCSCc2ccccc2Cl)cc1OC	none
O=C(NCc1ccccc1)C1C(c2ccc3c(c2)OCO3)=Nc2ccccc2N1C(=O)c1cccc(C(F)(F)F)c1 (stereo not given)	none (no result: FAS TE block, GRIN3A LBD mod)
CC1(c2ccc3ccccc3c2)NC(=O)N(CC(=O)NCc2cccs2)C1=O (stereo not given)	none
COc1ccccc1/C(C)=N/Oc1cc(N)cc([N+](=O)[O-])c1	ADAM17 inh 14.9, ADAM10 inh 27.4 | ADAM10 confirm inactive | ADAM17 ctr inactive | ADAM10 ctr inactive | ADAM17 confirm 9.8
COc1c(Cl)cnn(-c2cccc(C)c2)c1=O	none
O=C(Nc1cnn(Cc2ccc(F)cc2)c1)C(c1ccccc1)c1ccccc1	ADAM17 inh 14, ADAM10 inh 23, GRIN3A LBD mod 20 | ADAM10 confirm inactive | ADAM17 ctr inactive | ADAM10 ctr 22 | ADAM17 confirm 14
NC(=S)N/N=C/c1ccccc1	none
COc1ccc(NC(=O)CN(c2ccc(OC)c(Cl)c2)S(=O)(=O)c2ccccc2)c(OC)c1	ADAM17 inh 13.8, ADAM10 inh 34.1 | ADAM10 confirm inactive | ADAM17 ctr inactive | ADAM10 ctr 30.0 | ADAM17 confirm 16.8
Nc1nonc1-n1nnc(C(=O)N/N=C/c2cccc(Cl)c2)c1CN1CCCCCC1	none
CCOC(=O)c1ccc(NC(=O)CN(Cc2ccc(Cl)cc2)S(C)(=O)=O)cc1	ADAM17 inh 11.3, ADAM10 inh 26.1 | ADAM10 confirm inactive | ADAM17 ctr inactive | ADAM10 ctr 25.1 | ADAM17 confirm 15.2
C[C@@H]1CCC(=O)N(CC[C@H](Sc2ccc(Br)cc2)c2ccccc2)CC1	ADAM17 inh 16.1, ADAM10 inh 21.5 | ADAM10 confirm inactive | ADAM17 ctr inactive | ADAM10 ctr 21.3 | ADAM17 confirm 11.4
Cc1ccc(NC(=O)c2cc(S(=O)(=O)Nc3ccc(C)cc3)cs2)cc1	ADAM17 inh 10, ADAM10 inh 27, GRIN3A LBD mod 27 | ADAM10 confirm inactive | ADAM17 ctr inactive | ADAM10 ctr 45 | ADAM17 confirm 19
CCCCC[C@@H](C)N1C[C@H](COCc2ccccc2)Oc2cc(N3CC[C@@H](O)C3)ccc2S1(=O)=O	ADAM17 inh 9.9, ADAM10 inh 22.2 (no result: GRIN3A LBD mod) | ADAM10 confirm inactive | ADAM17 ctr inactive | ADAM10 ctr 39.7 | ADAM17 confirm 24.1
